Data on seven compounds can be found in PubChem BioAssay (Tox21).

Structures are written as SMILES. Several values for one entry are separate records, joined by “and”; a condition that tells them apart may be missing. Equal values may be shown once. Unmarked numbers belong to inactive results. Inconclusive results are not listed. Activity calls are given as the source filed them. Unless noted, the call rests on the fitted dose curve; in most records, active means well fitted curve in the direction sought with a large enough effect in the repeat runs; inconclusive means weak or mixed curves; inactive means no such curve, though single readings can be large; an effect the other way counts as inactive or inconclusive.

Experiment [1] is described as follows: qHTS assay for small molecules that induce genotoxicity in human embryonic kidney cells expressing luciferase-tagged ATAD5 (AID 651632). Further: nearly all actives have a fitted effect of over 15% in size. The procedure, abridged:
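Genotoxicity read-out via ATAD5-luciferase: HEK293T cells, 16 hr compound incubation at 37C, Amplite detection.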
In general terms: qHTS replaces the single test concentration by a dilution series.

A short description of experiment [2]: qHTS assay for small molecule agonists of the p53 signaling pathway - cell viability (AID 651633; calls by dose curve; further: nearly all actives have a fitted effect of over 30% in size; further: potency means the concentration at half of the fitted maximal effect). In outline:
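p53RE-bla cells, seeded at 4,000 per well and rested 5 h at 37 C/5% CO2, received compounds in DMSO for 16 h at 37 C. CellTiter-Glo was then added, and luminescence was read after 30 min at room temperature to gauge cytotoxicity.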

The nature of experiment [3]: qHTS assay for small molecules that induce genotoxicity in human embryonic kidney cells expressing luciferase-tagged ATAD5 - cell viability (AID 651634; calls by dose curve; further: nearly all actives have a fitted effect of over 25% in size; further: potency means the concentration at half of the fitted maximal effect). The procedure, abridged:
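Live-cell protease activity (CellTiter-Fluor, fluorescence) indicates viability. HEK293T cells with luciferase-tagged ATAD5; 15.5 hr compound treatment at 37C.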

Experiment [4] in a line: qHTS assay for small molecule disruptors of the mitochondrial membrane potential - cell viability (AID 720634; calls by dose curve; further: nearly all actives have a fitted effect of over 20% in size; further: potency means the concentration at half of the fitted maximal effect). The procedure, abridged: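 Human hepatoma HepG2 cells were treated for 1 hr with test chemicals, then given m-MPI dye and CellTiter-Glo. Cell viability reflects luminescence proportional to cellular ATP.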
A short description of experiment [5]: qHTS assay for small molecule disruptors of the mitochondrial membrane potential (AID 720635). Further: potency means the concentration at half of the fitted maximal effect. The procedure, abridged: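 HepG2 cells (2,000/well) attached overnight at 37C, then took compound for 1 hr at 37C, 5% CO2. Mito-MPS dye was added for 30 min; fluorescence was read at 490/535 nm (monomers) and 540/590 nm (aggregates).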
Experiment [6] in a line: qHTS assay to test for compound auto fluorescence at 590 nm (red) in HepG2 cells (AID 720674). In outline:
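Intrinsic compound fluorescence in the red window (Ex/Em 540/590 nm) is measured in attached HepG2 cells exposed for 1 hr, DMSO vehicle as baseline, benchmarked to Rose Bengal sodium.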

Experiment [7] in a line: qHTS assay to test for compound auto fluorescence at 535 nm (green) in HepG2 cells (AID 720675).
A short description of experiment [8]: qHTS assay to test for compound auto fluorescence at 460 nm (blue) in HEK293 cells (AID 720678). In outline:
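After cell attachment (4-5 hr, 37C), compounds were pinned onto HEK293 monolayers in 10% dialyzed FBS medium. The blue channel (405/460 nm) was read following overnight culture. Equivalency was calculated against triamterene.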

The nature of experiment [9]: qHTS assay to test for compound auto fluorescence at 590 nm (red) in HEK293 cells (AID 720679). The procedure, abridged:
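Plates of HEK293 cells (10% dialyzed FBS) are treated with 23 nL compound or DMSO vehicle after a 4-5 hr attachment period, incubated overnight at 37C, and read for red fluorescence at 540/590nm.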

Experiment [10] in a line: qHTS assay to test for compound auto fluorescence at 535 nm (green) in HEK293 cells (AID 720680).
Experiment [11] can be described thus: qHTS assay to test for compound auto fluorescence at 460 nm (blue) in HEK293 cell free culture (AID 720681). The procedure, abridged:
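Test compounds were pinned into cell-free culture medium (DMEM with 10% FBS) and fluorescence was read directly at Ex/Em 405/460 nm. Signals were expressed as fluorescence equivalents of triamterene, with DMSO vehicle as control.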

The nature of experiment [12]: qHTS assay to test for compound auto fluorescence at 535 nm (green) in HEK293 cell free culture (AID 720682). In outline: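 Green-label autofluorescence (485 nm excitation, 535 nm emission) measured on compound added to cell-free culture medium (DMEM, 10% FBS). Output is expressed relative to fluorescein.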
The nature of experiment [13]: qHTS assay to test for compound auto fluorescence at 590 nm (red) in HEK293 cell free culture (AID 720683). In outline: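 Tox21 10K library compounds were pinned into cell-free DMEM with 10% FBS and fluorescence was read at excitation 540 nm. Activity is expressed as Rose Bengal sodium equivalency.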
The nature of experiment [14]: qHTS assay to test for compound auto fluorescence at 590 nm (red) in HepG2 cell free culture (AID 720684). In outline:
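Measured in medium alone (MEM containing 10% FBS) following pintool addition of compound; emission at 590 nm with 540 nm excitation, referenced to Rose Bengal sodium.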

The nature of experiment [15]: qHTS assay to test for compound auto fluorescence at 460 nm (blue) in HepG2 cell free culture (AID 720685). The procedure, abridged: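 Compound (23 nL) or DMSO pinned into cell-free MEM with 10% FBS; blue fluorescence read at 405/460 nm excitation/emission, expressed as auto-fluorescence equivalency to triamterene.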
Experiment [16] in a line: qHTS assay to test for compound auto fluorescence at 535 nm (green) in HepG2 cell free culture (AID 720686).
Experiment [17] in a line: qHTS assay to test for compound auto fluorescence at 460 nm (blue) in HepG2 cells (AID 720687). In outline: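 Cells (2,000/well in MEM with 10% FBS) attached overnight at 37 C, then were exposed to compound or DMSO for 1 hr at 37 C, 5% CO2. Fluorescence read at Ex/Em 405/460 nm, expressed as triamterene-equivalent signal.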
Experiment [18] is described as follows: qHTS assay for small molecule agonists of the p53 signaling pathway (AID 651631; calls by dose curve; further: nearly all actives have a fitted effect of over 15% in size; further: potency means the concentration at half of the fitted maximal effect). In outline:
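HCT-116 cells carrying a beta-lactamase reporter under p53 response elements were dosed with compound for 16 h at 37 °C. LiveBLAzer B/G FRET substrate was then added for 2 h at room temperature, and fluorescence intensity was read to detect pathway agonism.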

Experiment [19] has as its target Glucocorticoid receptor (Homo sapiens) (UniProt P04150). In words: qHTS assay to identify small molecule agonists of the glucocorticoid receptor (GR) signaling pathway (AID 720691; active means well fitted activation curve with a large enough effect in the signal ratio in the repeat runs, not every such curve was filed as active; the % refers to the signal ratio). The procedure, abridged: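 Beta-lactamase reporter activity, read as fluorescence intensity, was measured in GR-bla HeLa cells exposed to compounds for 18 h at 37 C and then loaded with LiveBLAzer B/G FRET substrate for 2 h at room temperature.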

The target is the same in experiment [20]. In words: qHTS assay to identify small molecule antagonists of the glucocorticoid receptor (GR) signaling pathway (AID 720692; active means well fitted inhibition curve with a large enough effect in the signal ratio in the repeat runs, not every such curve was filed as active; the % refers to the signal ratio). The procedure, abridged: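 Fluorescence from cleaved LiveBLAzer B/G FRET substrate reports GRE-driven beta-lactamase in HeLa cells; compounds are tested against 5 nM dexamethasone (final) over 18 h at 37 C, substrate incubation 2 h at room temperature.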

Glucocorticoid receptor (Homo sapiens), sequence (P04150 whole entry, looked up): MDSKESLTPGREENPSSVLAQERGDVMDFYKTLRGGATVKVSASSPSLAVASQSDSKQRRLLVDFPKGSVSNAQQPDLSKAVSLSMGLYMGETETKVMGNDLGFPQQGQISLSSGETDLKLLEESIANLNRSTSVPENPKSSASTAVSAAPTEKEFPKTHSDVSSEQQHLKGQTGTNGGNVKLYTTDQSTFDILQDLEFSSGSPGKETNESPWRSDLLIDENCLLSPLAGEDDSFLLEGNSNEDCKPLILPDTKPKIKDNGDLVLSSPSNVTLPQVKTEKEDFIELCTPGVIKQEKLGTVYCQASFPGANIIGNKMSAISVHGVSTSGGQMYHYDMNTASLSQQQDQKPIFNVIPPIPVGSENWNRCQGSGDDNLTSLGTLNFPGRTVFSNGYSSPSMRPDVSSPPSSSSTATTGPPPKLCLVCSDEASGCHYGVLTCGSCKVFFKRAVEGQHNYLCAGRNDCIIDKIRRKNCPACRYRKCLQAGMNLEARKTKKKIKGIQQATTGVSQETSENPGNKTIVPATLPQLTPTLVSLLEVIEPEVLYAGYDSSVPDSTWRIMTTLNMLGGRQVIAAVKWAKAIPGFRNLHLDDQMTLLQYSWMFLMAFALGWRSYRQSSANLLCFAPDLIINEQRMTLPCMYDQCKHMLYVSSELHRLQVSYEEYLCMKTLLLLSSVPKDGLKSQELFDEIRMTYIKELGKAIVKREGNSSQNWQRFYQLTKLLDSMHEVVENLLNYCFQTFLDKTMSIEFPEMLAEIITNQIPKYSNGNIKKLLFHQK

For `C(=NC1CCCCC1)=NC1CCCCC1`, the Potency entry in experiment [1] was “inactive”. Moreover, the Potency is 30.8 µM (active) and 17.2 µM (active) in experiment [2]; 30.8 µM (active) and 43.3 µM (active) in [3]; 5.48 µM (active) in experiment [4]; 138 nM (active) and 217 nM (active) in [5]. The compound was called inactive in experiment [6], in experiment [7], in experiment [8], in [9], in [10] and in experiment [11]. Besides, the compound was classed as inactive in [12], in experiment [13], in experiment [14], in experiment [15], in [16] and in experiment [17].

Regarding `CCCCOC(=O)c1ccccc1C(=O)OCc1ccccc1`, the Potency entry in [18], in experiment [1], in experiment [2], in experiment [3], in [4] and in experiment [20] was “inactive” each time. The call in experiment [6], in [7], in experiment [9], in experiment [10], in [11] and in experiment [12] was inactive. In addition, the call in experiment [13], in experiment [14], in [15], in experiment [16], in [17] and in [19] was inactive.

Consider `CC1(C)[C@H](C=C(Cl)Cl)[C@@H]1C(=O)O[C@@H](C#N)c1cccc(Oc2ccccc2)c1`, for which the Potency result in experiment [18], in experiment [1] and in [3] was “inactive” in each case. Moreover, the compound was classed as inactive in [6], in experiment [7], in [8], in experiment [9], in [10] and in experiment [11]. The outcome in experiment [12], in [13], in experiment [14], in experiment [15], in experiment [16] and in experiment [17] was inactive. Further, in [19], the compound was classed as inactive.

As for `Clc1ccc(C2(Cn3cncn3)CC(Br)CO2)c(Cl)c1` (centres undefined), the Potency entry in experiment [18], in [1], in experiment [2] and in [3] was “inactive” in each case. The result in [6], in experiment [7], in experiment [8], in [9], in experiment [10] and in [11] was inactive. The call in experiment [12], in [13], in experiment [14], in experiment [15], in experiment [16] and in experiment [17] was inactive. The result in experiment [19] was inactive.

As to `CCCCN(N=O)C(=N)N[N+](=O)[O-]`, the Potency in [18] was 62.4 µM (active). The Potency result in [2], in experiment [3], in experiment [4] and in [5] was “inactive” in each case. Moreover, the call in experiment [6], in [7], in [8], in experiment [9], in experiment [10] and in [11] was inactive. Besides, the call in experiment [12], in [13], in [14], in experiment [15], in [16] and in [17] was inactive.

For the compound `CO/C=C(/C(=O)OC)c1ccccc1COc1cccc(C(F)(F)F)n1`, the Potency was 8.63 µM (active) in experiment [18] and 6.85 µM (active) in experiment [5]. Further, the Potency result in experiment [1], in [2] and in experiment [3] was “inactive” each time. Besides, the compound was classed as inactive in [6], in experiment [7], in experiment [8], in experiment [9], in [10] and in experiment [11]. Further, the call in [12], in experiment [13], in experiment [14], in experiment [15], in experiment [16] and in [17] was inactive.

For the compound `CCOC(=O)CBr`, the Potency entry in [18], in [1], in [2], in experiment [3] and in [4] was “inactive” throughout. Further, the outcome in experiment [6], in [7], in experiment [9], in experiment [10], in [11] and in experiment [12] was inactive. For the same compound, the compound was classed as inactive in experiment [13], in experiment [14], in experiment [15], in experiment [16], in experiment [17] and in experiment [19].
